Experimental data published in PubChem BioAssay AID1159580 (chemical genetic matrix, 2015).
Out of some 5,500 compounds screened, about 2,000 (36%) were called active. Not shown: some 18% with an inconclusive outcome. No stated cut-off is given here; in the data, active means normalized growth mostly below about 0.91 (no sharp cut-off); inconclusive means no clear call, values can overlap the other calls; inactive means mostly above about 0.92. Some of the results follow.

Assay: chemical genetic growth profiling, strain panel (AID 1159580);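 further: tested at 20 µM; growth read once vehicle control cultures reached saturation at 30 °C; 1 = growth at the plate median or of vehicle wells; lower values mean less growth of the strain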
Settings: S. cerevisiae deletion strains, growth OD

Measured: normalized growth

CCNC(=O)[C@H]1O[C@@H](n2cnc3c(N)nc(NCCc4ccc(CCC(=O)O)cc4)nc32)C(O)[C@H]1O (some centres undefined)
inactive: locus YAL040C, strain CLN3, active compounds read low 0.963 | locus YCL061C, strain MRC1 (second series), active compounds read low 0.991 | locus YDR363W, strain ESC2, active compounds read low 0.972 | locus YER002W, strain NOP16, active compounds read low 0.995 | locus YGR078C, strain PAC10, active compounds read low 0.992 | locus YJR075W, strain HOC1, active compounds read low 0.999 | locus YMR307W, strain GAS1, active compounds read low 1 | locus YNL153C, strain GIM3, active compounds read low 1 | locus YNL175C, strain NOP13, active compounds read low 0.98 | locus YNL197C, strain WHI3, active compounds read low 0.981 | locus YNL224C, strain SQS1, active compounds read low 1.03 | locus YOR083W, strain WHI5 (second series), active compounds read low 0.978 | locus YPL055C, strain LGE1, active compounds read low 0.953 | locus YPL241C, strain CIN2, active compounds read low 0.976
